High-throughput results from PubChem.
Most compounds without a hit are left out; they make up all but 2.6% or so of the library.
Peg3 prom inh = reduces Peg3 promoter-driven luciferase expression in HeLa; inhibition, % at 20 µM; actives 1.7% (n = 360,000); HeLa PEG-Prom luciferase reporter, luminescence, overnight;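 active means inhibition of at least 50% at 20 µM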
CF NFkB inh = cystic fibrosis NF-kB activation inhibition; actives 0.86% (n = 360,000); inhibition, % at 5 µM; AID 588850; KKLEB NF-kB-GFP reporter, PAF-induced, GFP fluorescence overnight;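 active means at least 50% inhibition at 5 µM, scaled per plate between neutral and stimulator controls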;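 further: PAF is a Pseudomonas aeruginosa culture filtrate used as stimulus; plate controls were PAF-stimulated DMSO wells for no effect and unstimulated DMSO wells for full effect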
KKLEB tox = reduces viability of KKLEB cystic fibrosis airway cells | KKLEB CF airway cells viability, ATPlite luminescence, overnight; active compounds read low; cells stimulated with P. aeruginosa culture filtrate | activity change (cytotoxicity), % at 5 µM | actives 0.36% (n = 360,000) | AID 602141;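 active means corrected activity change at or below -50% at 5 µM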
Shn3 inh set2 = inhibitors of Schnurri-3 3'UTR reporter in osteoblasts; AID 588674; Clone20 osteoblast Shn3 3'UTR firefly luciferase, 24 h; inhibition, % at 12.5 µM; actives 0.52% (n = 360,000);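 active means mean inhibition of at least 75% with every replicate also reaching 75%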;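 further: 0% = median of neutral control wells and 100% = pilot-screen positive control compound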
HIF-2a block = blocks HIF-2a reporter activity. 786-0 RCC cells HIF-2a reporter, luciferase luminescence, overnight. inhibition, % at 18.8 µM. actives 0.72% (n = 360,000). AID 624352;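 active means inhibition of the luminescence signal of 40% or more relative to plate controls, in a single-dose primary screen at 18.75 µM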
Active calls of the source: *; ? = inconclusive; . = not tested or not shown.

SMILES | Peg3 prom inh | CF NFkB inh | KKLEB tox | Shn3 inh set2 | HIF-2a block
Oc1ccc(CCNc2c3ccccc3nc3ccccc23)cc1O | 108.7* | -80.1 | -26.2 | -21.5 | 53.7*
CCOC(=O)/C=C/S(=O)(=O)c1ccc(NC(C)=O)cc1 | 102.5* | 90.4* | -37.8 | 96.5* | 38.7
O=C1C(Cl)=C(NCc2ccco2)C(=O)c2ccccc21 | -49.5 | 73.5* | 0.5 | -5.3 | -7.7
CN1C2CCC1/C(=C\c1ccc(F)cc1)C(=O)/C2=C/c1ccc(F)cc1 | 18.4 | -37.0 | 0.3 | 23.0 | 81.7*
CCn1c(CN2CCC(C)CC2)nc2cc(S(=O)(=O)N3CCCCC3)ccc21 | 9.4 | 10.0 | 2.5 | -15.3 | 18.6
COc1ccc(NS(=O)(=O)c2cccc(C(=O)N3CCCC3)c2)cc1 | 57.8* | 10.9 | 12.8 | 6.9 | 9.9
COc1ccc(S(=O)(=O)N(C)C[C@@H]2Oc3cc(Br)ccc3S(=O)(=O)N([C@H](C)CO)C[C@@H]2C)cc1 | 54.3* | -20.1 | 9.4 | 15.7 | -7.4
COc1ccc(Nc2cc(C)nc(NCc3ccccc3)n2)cc1 | 8.4 | 15.2 | -12.4 | 88.9* | -7.5
Cc1cccnc1C(NC(=O)C1CCN(CCOc2ccc(Cl)cc2Cl)CC1)c1ccc(Cl)cc1 (stereo not drawn) | 76.9* | 15.8 | -19.2 | 9.2 | -24.1
COc1ccc(NC(=O)Nc2ccc3c(c2)C(=O)N([C@H](C)CO)C[C@H](C)[C@@H](CN(C)Cc2ccc(Cl)c(Cl)c2)OCCCC[C@@H](C)O3)cc1 | 86.2* | 22.3 | -2.7 | 27.8 | -12.1
COC(=O)N1C(=O)[C@](c2ccc(Cl)cc2)(C(C)C)N1C(=O)OC | 30.7 | 66.2* | -14.1 | 50.4 | 23.4
C/C(=N\OC(=O)Nc1ccc(Cl)cc1)c1ccc(F)c(F)c1 | -57.6 | 15.3 | 4.2 | -1.9 | -120.6
C[C@H](CO)N1C[C@H](C)[C@@H](CN(C)C(=O)NC2CCCCC2)Oc2c(NC(=O)c3ccncc3)cccc2C1=O | 0.0 | -9.9 | 4.3 | -5.3 | 8.4
CCc1nnc2n1N=C(c1ccc(-c3cc(Cl)ccc3Cl)o1)CS2 | 62.8* | -12.8 | -25.7 | 0.8 | -5.5
CN1CCCC1CCNc1ccc2sc3ccccc3c(=O)c2c1 (stereo not drawn) | -153.8 | -36.4 | -7.7 | -39.8 | -195.5
N#CCC(=O)Nc1ccc(C(=O)OCC(=O)C23CC4CC(CC(C4)C2)C3)cc1 | -47.8 | 18.4 | -4.6 | -3.4 | -3.3
C[C@H](O)[C@@H]1CN2CCc3c([nH]c4ccccc34)[C@@H]2C[C@@H]1N(C)C(=S)NCCc1ccccc1 | 17.1 | -37.2 | -1.8 | -3.5 | 0.6
CCNC(=O)OCCC12CC3CC(CC(C3)C1)C2 | -19.4 | 13.6 | -0.2 | -9.9 | -5.6
Cc1ccc(-c2cc(C(=O)N3N=C(C(F)F)CC3(O)C(F)F)c3ccccc3n2)cc1C (stereo not drawn) | -42.2 | 51.5* | -50.3* | -9.0 | -290.5
C[C@@H]1CN([C@@H](C)CO)C(=O)CCCn2nncc2CO[C@H]1CN(C)S(=O)(=O)c1ccc(Oc2ccccc2)nc1 | 2.9 | -36.6 | 1.0 | 3.6 | 8.3
COc1ccc(/C=N/NC(=O)c2ccc(-c3ccccc3)cc2)cc1O | -8.7 | 28.2 | 8.7 | 6.9 | 4.6
COc1ccc(-c2n(CC(=O)OC3CC(C)CCC3C(C)C)c3ccccc3[n+]2C)cc1 (stereo not drawn) | 77.4* | 59.6* | -53.8* | 91.7* | 5.4
C=C1C(=O)CC2=C1[C@](Cc1ccc(F)cc1)(C(=O)OC)N(C(=O)c1ccccc1)C2 | . | . | . | . | 14.2
Cc1cc(C)c(C)c(S(=O)(=O)N2CCN(c3ncnc4ccccc34)CC2)c1C | 42.9 | 20.3 | 2.6 | 86.4* | 10.1
COc1cccc(C#Cc2c(CO)[nH]c3ccccc23)c1 | -33.4 | 8.7 | 5.3 | 18.5 | -17.0
SMILES | Peg3 prom inh | CF NFkB inh | KKLEB tox | Shn3 inh set2 | HIF-2a block
O=C(O)c1ccc(NC2=C/C(=N/S(=O)(=O)c3ccccc3)c3ccccc3C2=O)cc1 | 10.3 | 89.1* | -37.3 | ? | 44.2*
CCN1CCN(c2ccc(S(=O)(=O)N3CCCCC3)cc2NC(=O)c2ccccc2)CC1 | 12.7 | -9.1 | 17.2 | 1.1 | 4.2
OCCNc1c2ccccc2nc2c(F)c(F)c(F)c(F)c12 | 100.8* | 9.2 | -8.1 | -23.4 | 96.9*
Cc1sc(NC(=O)Cn2[nH]c(=O)c3ccccc3c2=O)nc1-c1ccccc1 | 63.1* | 15.7 | -2.2 | 40.7 | -33.1
CCOc1ccccc1NC(=O)c1ccc(C(=O)Nc2ccccc2OCC)nc1 | 11.9 | 3.5 | 2.1 | 23.3 | 10.1
COc1ccc(C(=O)NC2=Nc3ccccc3N=C(C)C2c2ccccc2)cc1 (stereo not drawn) | -20.9 | 19.7 | -3.9 | -165.3 | -186.0
N#CC(=C1C=C(Br)C(=NO)C=C1Cl)c1cccc2ccccc12 | 38.7 | 51.2* | 0.0 | 7.7 | 17.1
COC(=O)c1sc(SC)c(-c2ccon2)c1C | -2.8 | 1.8 | -6.3 | 10.0 | 3.5
Cc1nc([N+](=O)[O-])c(Br)n1CC(=O)c1ccccc1 | 11.4 | 31.1 | -7.7 | 8.5 | 30.8
Cc1ccc(-n2cc(CNCCc3ncc(C)[nH]3)c(-c3ccc(F)cc3)n2)cc1 | 57.0* | 5.7 | -9.8 | 17.8 | -54.1
Cc1cc2c(=O)n(C)c(SCC(=O)Nc3ccc(F)cc3)nc2s1 | 15.2 | -5.8 | 9.3 | -3.1 | 8.0
Cc1ccc(COc2cccc(/C=N/NC(=O)c3nnn(-c4nonc4N)c3C)c2)cc1 | 77.2* | 58.7* | -50.0 | -17.1 | -132.2
CCS(=O)(=O)c1ccc2c(c1)N(S(C)(=O)=O)CC(C(=O)NN)O2 (stereo not drawn) | -4.1 | -14.6 | 2.6 | -15.5 | 11.8
O=C(Nc1ccccc1F)c1ccc2sc([C@@H]3O[C@H](CO)[C@H](O)[C@H](O)[C@H]3O)nc2c1 | -135.1 | -16.9 | -9.8 | -17.3 | -156.3
CCN(CC)c1ccc(/C=C2/SC(=O)N(C(C)C)C2=O)o1 | -23.4 | 15.1 | -14.2 | 96.5* | 23.8
CCCCCCCCNC(C)C(O)c1ccc(SC(C)C)cc1 (stereo not drawn) | 103.9* | 5.0 | -29.4 | 96.0* | 22.1
COc1ccccc1Cc1c(C2CCCCC2)nc2ccc(C)cn12 | 74.3* | 0.8 | -0.3 | -1.0 | -54.4
Cc1cc(C)cc(NC(=O)NCC2CCN(Cc3cc(C)ccc3C)CC2)c1 | 84.3* | 6.3 | -17.5 | 3.4 | 21.8
C[C@@H]1CCCCO[C@H](CN(C)Cc2ccc(Cl)c(Cl)c2)[C@H](C)CN([C@@H](C)CO)C(=O)c2cc(NC(=O)Nc3ccc(F)cc3)ccc2O1 | 27.5 | 24.6 | 1.8 | 40.6 | -41.7
COc1ccc(C=O)cc1Cn1c(C)cc(C)c(C#N)c1=O | 50.6* | 8.6 | -3.4 | 13.6 | 15.8
Cn1c(NCCN2CCCC2)nc2cc(-c3cccc(C(F)(F)F)c3)sc2c1=O | 58.1* | -0.5 | 2.3 | -5.3 | -75.6
COc1ccc(O)c(/C=N/Nc2nc(Nc3ccccc3)nc(-n3nc(C)cc3C)n2)c1 | 22.4 | 73.5* | 6.2 | 64.8 | -156.3
COc1ccc(C2c3c(ncn(CCN4CCOCC4)c3=N)Oc3ccc4ccccc4c32)cc1OC (stereo not drawn) | 77.8* | 14.9 | -23.5 | 1.5 | -15.7
O=C(Nc1nc2c(s1)CCCC2)c1ccc(S(=O)(=O)N2CCCc3ccccc32)cc1 | -8.2 | -16.6 | 4.4 | 66.3 | -20.9
